# A selection: hits, their analogues and other compounds. The true share with any hit is near 9.2%.
# ELG1 repair inh: qHTS screen for small molecules that inhibit ELG1-dependent DNA repair in human embryonic kidney (HEK293T) cells expressing luciferase-tagged ELG1. HEK293T ELG1-luciferase reporter, luminescence, 16 h; DNA damage induced by 5-fluorouridine. Potency, µM (doses to about 46.1 µM), for inactives: at the highest dose activity change, negative = inhibition, hits mostly inhibitors. 330,000 compounds, 2.3% hits; further: on the % scale 0 is the no-effect control and ±100 the full control effect; nearly all actives have a fitted effect of over 55% in size
#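 Luminescence from the luciferase reporter, measured 30 min after ONE-Glo reagent at room temperature, was the read-out. Beforehand, 2,000 cells per well were exposed for 16 hr at 37 °C to 5-fluorouridine together with compound or vehicle.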
# SMN2 splice up: qHTS Assay for Enhancers of SMN2 Splice Variant Expression; HEK293 SMN2-luciferase splicing reporter, luminescence, 30-36 h; Potency, µM (titrated, usually from 46.1 µM), for the others: at the highest dose activity change, positive = activation, most hits filed as activators; 210,000 compounds, 2.8% hits; AID 1458, 2008; further: % of control where 0% means no effect; nearly all actives have a fitted effect of over 55% in size
#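 HEK293 cells carry an SMN2 minigene-luciferase reporter in which exon 7 inclusion puts luciferase in frame. Cells were seeded at 2000 cells/well, attached for 10-12 hours, then exposed to compounds for 30-36 hours at 37C before ONE-Glo luminescence.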
# ELG1 genotoxic: qHTS screen for small molecules that induce genotoxicity in human embryonic kidney (HEK293T) cells expressing luciferase-tagged ELG1; HEK293T ELG1-luciferase reporter, luminescence, 16 h; Potency, µM (highest dose often 46 µM), without a hit: top-dose activity change, positive = activation, usual class: activators; 330,000 compounds, 1.3% hits; further: % of control where 0% means no effect; nearly all actives have a fitted effect of over 60% in size
#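 16 hr compound incubation (37 °C, 5% CO2) of HEK293T cells carrying luciferase-tagged ELG1; luciferase then measured by ONE-Glo luminescence after 30 min at RT.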
# NPC1 prom act: qHTS Assay for NPC1 Promoter Activators; Huh7 NPC1 promoter luciferase reporter, 24 h; Potency, µM (highest dose often 9.22 µM), without a hit: at the highest dose activation, most hits filed as activators; 320,000 compounds, 2.4% hits; AID 485313, 2010; further: % of control where 0% means no effect; nearly all actives have a fitted effect of over 60% in size
#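 Compounds in DMSO were transferred onto Huh7 NPC1-luciferase reporter cells pre-incubated 2 h; after 24 h at 37 °C, Amplite reagent was dispensed and luminescence recorded 10 min later.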
# FLuc modulator: qHTS profiling assay for firefly luciferase inhibitor/activator using purifed enzyme and Km concentrations of substrates (counterscreen for miR-21 project) | purified FLuc, Km substrates, luminescence inhibition | Potency, µM (doses to about 57.5 µM), without a hit: at the highest dose activity change, negative = inhibition, most hits filed as inhibitors | 360,000 compounds, 6.9% hits | AID 588342, 2011;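 further: plate controls were vehicle for no effect and reference inhibitor for full effect; nearly all actives have a fitted effect of over 55% in size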
# Target sequence (P08659 whole entry, looked up): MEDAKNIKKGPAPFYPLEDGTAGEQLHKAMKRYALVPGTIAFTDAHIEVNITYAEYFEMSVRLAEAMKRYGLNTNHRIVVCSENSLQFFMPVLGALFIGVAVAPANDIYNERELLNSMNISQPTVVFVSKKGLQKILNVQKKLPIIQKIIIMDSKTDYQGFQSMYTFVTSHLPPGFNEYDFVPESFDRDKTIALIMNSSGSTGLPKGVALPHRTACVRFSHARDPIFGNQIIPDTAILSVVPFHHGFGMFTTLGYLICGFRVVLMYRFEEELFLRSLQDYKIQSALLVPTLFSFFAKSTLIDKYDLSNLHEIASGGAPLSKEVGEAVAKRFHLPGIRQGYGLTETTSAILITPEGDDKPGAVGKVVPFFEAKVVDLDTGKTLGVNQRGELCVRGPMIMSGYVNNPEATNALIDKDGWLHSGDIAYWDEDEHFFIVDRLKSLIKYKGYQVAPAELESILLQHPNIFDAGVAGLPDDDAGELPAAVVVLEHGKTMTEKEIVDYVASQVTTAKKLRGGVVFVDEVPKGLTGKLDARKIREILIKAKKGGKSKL
#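 Purified P. pyralis luciferase (10nM final) with 10uM D-luciferin and 10uM ATP (Km levels) in 50mM Tris acetate pH 7.5, 10mM Mg acetate, 0.01% Tween-20, 0.05% BSA; qHTS 6-point titration, ~60 µM downward; luminescence read.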
# Rab9 promoter act: qHTS Assay for Rab9 Promoter Activators. Huh7 Rab9 promoter-luciferase reporter, luminescence, 24 h. Potency, µM (doses to about 9.22 µM), for the others: at the highest dose activation, negative = inhibition, hits mostly activators. 320,000 compounds, 2.8% hits. AID 485297, 2010; further: % of control where 0% means no effect; nearly all actives have a fitted effect of over 60% in size
#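 Luminescence read-out: Huh7 cells stably expressing Rab9-luciferase, treated 24 h with compound at 37 °C, then lysed with luciferase reagent for 10 min at ambient before reading.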
# An asterisk follows results filed as active; ? = inconclusive; . = no result given; [ ] = another dose, or the depositor's remark. The call rests on the fitted dose curve; in most records, active means well fitted curve in the direction sought with a large enough effect; inconclusive means small, poorly fitted or top-dose-only effect, or another doubt; inactive means no such curve, though single readings can be large; an effect the other way counts as inactive or inconclusive. Potency means the concentration at half of the fitted maximal effect.
SMILES,ELG1 repair inh,SMN2 splice up,ELG1 genotoxic,NPC1 prom act,FLuc modulator,Rab9 promoter act
C/C(=N\N1C(=O)c2ccccc2NC1c1ccccc1)c1ccccc1O (centres undefined),?,2.8µM*,4.6µM*,?,3%,0.63µM*
Cc1noc(C)c1COc1ccccc1C(=O)N1CCN(c2cccc(Cl)c2)CC1,9.2µM*,.,0%,-21%,-5%,-11%
COc1cccc(-c2nc(-c3ccc(NC(=O)c4cccnc4)cc3)no2)c1,15%,-11%,13%,?,?,30%
CN(C)c1ccc(C(=N)c2ccc(N(C)C)cc2)cc1,.,13%,.,.,.,.
CCCNC(=O)c1cc(-c2ccc(OC)cc2)on1,?,10µM*,4.6µM*,0.89µM*,2.4µM*,2.8µM*
Cc1ccc(SCC(=O)Nc2ccccc2N2CCOCC2)cc1,-10%,.,-6%,-2%,0%,3%
CCOC(=O)c1[nH]c(C)c(C(=O)Nc2ccccc2F)c1C,?,5µM*,?,-26%,?,-7%
O=C1CSC(c2ccccc2)N1Nc1nc(N2CCOCC2)nc(N2CCOCC2)n1 (centres undefined),6.5µM*,.,-1%,-8%,-1%,-9%
CCN(CC)c1ccc(/C=N/NC(=O)c2ccc3nc[nH]c3c2)cc1,?,.,6%,3%,19µM*,0%
CCOc1cc(/C=N/NC(=O)c2ccc(CN3CCOCC3)cc2)ccc1OC,-8%,-11%,-4%,-8%,-11%,-3%
COc1ccccc1-c1nc2cc3ccccc3cc2nc1-c1ccccc1OC,21µM*,-34%,-3%,3%,2%,8%
Cc1cc(NC(=O)c2ccc3c(c2)OCCO3)no1,?,3.5µM*,0.65µM*,?,1.2µM*,0.45µM*
CC(C)=CCn1cnc2c1c(=O)n(C)c(=O)n2C,.,1%,.,.,.,.
O=C(c1cnc(N2CCOCC2)c2ccccc12)N1CCN(c2ccccc2F)CC1,.,.,.,.,-2%,.
CCC1CCCCN1CC(=O)Nc1ccc2c(c1)OCCO2 (centres undefined),?,.,7%,22%,24µM*,28%
O=C(CSc1nnc2c(n1)[nH]c1ccc(S(=O)(=O)N3CCOCC3)cc12)Nc1ccccc1Cl,-21%,-15%,-11%,-3%,2%,-1%
CCOC(=O)C(=O)Nc1cc(C)on1,?,.,?,2.8µM*,1.7µM*,1.6µM*
O=C(Nc1ccc2c3c(cccc13)CC2)c1ccco1,?,.,?,20%,17µM*,17%
CCCCCC(=O)Nc1cccc(C2=NOC3(C2)C[C@@H](C(N)=O)N(C(=O)Cc2ccc([N+](=O)[O-])cc2)C3)c1 (some centres undefined),13µM*,.,1%,-4%,-15%,-10%
O=C(NCCc1cccs1)c1ccc(Cn2c(SCc3ccccc3)nc3cccnc32)cc1,.,.,.,.,2.7µM*,.
CCc1ccc(C(=O)CCC2CCCCC2=O)cc1 (centres undefined),?,-4%,18µM*,?,12µM*,?
O=C(COc1ccccc1Cl)NC(=O)NC1CCCCC1,?,.,5%,8%,?,-3%
CCCOC(=O)CSc1nnc(-c2ccc(Cl)cc2Cl)o1,0%,-4%,1%,2%,15µM*,-1%
CNC(=O)c1c(NC(=O)C2=COCCO2)sc(C)c1C,1%,.,-7%,1%,-1%,0%
Cc1ccc(Nc2nc3c(c(=O)[nH]2)CCCC3)cc1,?,?,12%,?,?,?
SMILES,ELG1 repair inh,SMN2 splice up,ELG1 genotoxic,NPC1 prom act,FLuc modulator,Rab9 promoter act
Nc1cc(Cl)nc(N/N=C/c2c(O)ccc3ccccc23)n1,?,?,?,?,2.7µM*,2.5µM*
Cc1cccc(-c2nnc(-c3ccccc3)o2)c1,?,11µM*,8.2µM*,?,9.5µM*,?
COc1ccc(OCc2cc(C(=O)N3CCCC(O)C3)no2)c2ccccc12 (centres undefined),?,.,?,?,12µM*,?
CN(CC1CCCO1)S(=O)(=O)c1ccc(C(=O)N2CCN(c3ccccc3)CC2)cc1 (centres undefined),23µM*,-31%,-8%,-1%,1%,-9%
Cc1ccc(-c2nonc2NC(=O)c2ccco2)cc1C,.,.,.,.,-1%,.
Cc1occc1-c1nc(-c2ccccn2)no1,?,11µM*,?,?,4.8µM*,1.6µM*
Cc1ccc(-n2cc(C(=O)Oc3cccc(C)c3)c3ccccc3c2=O)cc1,.,.,.,.,0%,.
O=C(Nc1ccc(N=Nc2ccccc2)cc1)c1ccc(Cl)cc1Cl,21%,-4%,4%,-8%,2%,2%
COc1ccc(-n2nc(C(=O)NCC(=O)Nc3ccccn3)c3ccccc3c2=O)cc1Cl,?,-11%,13%,-8%,0%,-2%
COc1ccc(C(=O)NCCONC(=O)c2ccc(OC)cc2)cc1,9%,.,3%,-2%,-3%,-1%
CCN1CCCc2cc(CN(CCN3CCOCC3)C(=S)Nc3cccc(Cl)c3)ccc21,-15%,-49%,-4%,-8%,-1%,-7%
Cc1c(C(=O)Nc2nnc(C(F)(F)F)s2)oc2ccccc12,-6%,-14%,8%,?,11µM*,?
CCOc1ccc(CCNC(=O)c2ccc(Nc3nc4ccccc4n4nnnc34)cc2)cc1OCC,.,3%,.,.,-5%,.
COc1ccc2c(Cl)c(C(=O)N/N=C/c3cccnc3)sc2c1,-14%,.,-3%,-1%,?,-1%
Cc1ccc(C(=O)Nc2ccc(CC(=O)O)cc2)o1,16%,?,0%,2%,?,-1%
